# Bioassay records: PubChem BioAssay, several laboratories
# Mot1-301 SUMO: inhibitors of SUMOylation pathway: yeast Mot1-301 growth rescue; S. cerevisiae Mot1-301 growth rescue, ATP luminescence, 38.5C; percent above DMSO median, 100 means doubled; 320,000 compounds, 1% hits; AID 2716; growth rescue, % at 18.8 µM;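 active = every valid replicate shows activation above 250% relative to neutral control wells; inactive = the rest, any valid replicate at or below 250%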;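 note: OY570 slx delta 5 strain wells were the positive control but not used for scaling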
# Calb FLC: affects C. albicans growth with fluconazole | C. albicans CaCi-2 (fluconazole-resistant clinical isolate) + fluconazole, Alamar Blue growth, 48 h | growth inhibition, % (concentration not given with the values) | 300,000 compounds, 0.57% hits | AID 1979;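 active = growth inhibition above about 58% in most replicates, limit read from the data, passing the limit was not always enough; inconclusive = exactly half the replicates above a set limit; inactive = most replicates below a set limit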;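 note: all wells also contain fluconazole at 8 µg/ml as a sub-toxic cotreatment; 0% = median of DMSO wells and 100% = median of geldanamycin control wells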
# FAS-TE inh: inhibitors of human fatty acid synthase thioesterase domain. inhibition, % at 15 µM. 360,000 compounds, 0.67% hits. P49327. recombinant FAS-TE, OMFH fluorogenic substrate, fluorescence endpoint;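 active = compounds whose normalised, plate-corrected inhibition of enzyme fluorescence in the single-dose primary screen is 50% or more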;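 note: 0% = DMSO with enzyme and 100% = substrate without enzyme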
# ATG4B inhibitor: ATG4B (human) cysteine protease inhibition; Q9Y4P1; ATG4B cleavage of LC3-PLA2, NBD-HPC fluorescence, 1 h; inhibition, % at 8.33 µM; 340,000 compounds, 0.51% hits; in the data active = inhibition above about 40%
# Target sequence (Q9Y4P1 whole entry, looked up): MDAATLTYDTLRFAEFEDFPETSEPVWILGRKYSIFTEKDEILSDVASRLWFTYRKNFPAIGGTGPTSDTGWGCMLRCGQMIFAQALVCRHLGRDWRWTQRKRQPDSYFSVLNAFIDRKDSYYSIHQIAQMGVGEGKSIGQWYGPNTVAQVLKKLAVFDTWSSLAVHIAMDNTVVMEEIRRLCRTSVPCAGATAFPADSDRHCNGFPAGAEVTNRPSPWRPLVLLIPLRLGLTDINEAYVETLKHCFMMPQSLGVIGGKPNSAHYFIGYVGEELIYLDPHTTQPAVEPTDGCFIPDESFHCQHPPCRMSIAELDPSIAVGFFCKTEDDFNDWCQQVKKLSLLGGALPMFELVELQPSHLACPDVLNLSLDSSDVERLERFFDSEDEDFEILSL
# NadD inh: NadD (S. aureus) enzyme inhibition | purified NadD enzyme, colorimetric absorbance read-out | inhibition, % at 20 µM | 360,000 compounds, 0.78% hits | AID 602399; in the data active = inhibition above about 26%
# ATG4B confirm: ATG4B (human) inhibition, single-dose confirmed. shares compounds with ATG4B inhibitor. ATG4B protease fluorescent substrate cleavage assay. inhibition, % at 8.33 µM. 320 compounds, 92% hits; in the data active = inhibition above about 39%
# PLA2 ctr: counter-screen for ATG4B inhibitors: human phospholipase A2; inhibition, % at 8.33 µM; 1,600 compounds, 66% hits; shares compounds with ATG4B inhibitor; AID 588402; purified PLA2, NBD-C6-HPC fluorescence, 45 min; in the data active = inhibition above about 50%
# Target sequence (P04054 whole entry, looked up): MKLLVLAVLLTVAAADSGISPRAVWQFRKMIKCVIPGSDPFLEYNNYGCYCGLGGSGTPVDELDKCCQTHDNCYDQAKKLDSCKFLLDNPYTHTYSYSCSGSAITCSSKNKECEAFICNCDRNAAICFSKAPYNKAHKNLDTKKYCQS
# Starred values were filed as active, the others as inactive; ? = inconclusive; nt = no result given. Hits are enriched below; roughly 3.1% of the tested compounds scored in any of these assays.
SMILES,Mot1-301 SUMO,Calb FLC,FAS-TE inh,ATG4B inhibitor,NadD inh,PLA2 ctr,others
Cc1ccc(OCc2ccc(C(=O)Nc3c(C)nn(Cc4c(F)c(F)c(F)c(F)c4F)c3C)o2)c([N+](=O)[O-])c1,2,35,38,67*,-4,76*,
Cc1cc(NC(=O)CSC2=NS(=O)(=O)c3ccccc3N2)no1,5,-10,-6,-15,-5,nt,
CCn1cc(C(=O)OCc2cccc(Br)c2)c(=O)c2ccc(C)nc21,10,?,10,46*,5,53*,
COc1ccccc1CNC(=O)CSc1ccc(C)cc1,nt,5,-5,4,-8,nt,
O=C(N/N=C/c1ccco1)/C(=C/c1cccc([N+](=O)[O-])c1)NC(=O)c1ccccc1,-11,11,48,9,3,nt,
CCOC(=O)c1ccc(NS(=O)(=O)c2c(C)[nH]c(C)c2C(=O)N2CCCCC2)cc1,12,1,-4,-3,2,nt,
COc1ccc(C(=O)NCC(=O)OCC(=O)Nc2ncc(Cl)cc2Cl)cc1[N+](=O)[O-],-12,nt,5,-9,0,nt,
Clc1ccccc1Nc1ncnc2c1nnn2Cc1ccccc1,-15,0,6,56*,-7,58*,
O=C1[C@H]2[C@@H](c3ccc(C(F)(F)F)cc3)N[C@]3(CCCN(Cc4ccccc4)C3=O)[C@H]2C(=O)N1Cc1ccccc1,nt,nt,30,nt,-3,nt,
CC(C)C(=O)NNC(=O)CN1CCN(c2nc(-c3ccccc3)cs2)CC1,-16,-20,-4,-24,1,nt,
Cc1cccc(CNc2ncnc3ccc(-c4ccccc4Cl)cc23)c1,-7,nt,12,51*,1,52*,
CC(C)NC(=S)n1cc(C(=O)c2cc(Cl)cc(Cl)c2O)cn1,-1,1,-4,-12,-1,nt,
Cc1c(Cl)cccc1NC(=S)NCc1cccn1C,-6,-4,-6,47*,-1,66*,
COc1ccc(-c2cccc(NC(=O)c3cccs3)c2)nn1,-13,43,-2,0,1,nt,
O=C(Nc1nc2nc(-c3ccccc3)cc(-c3ccccc3)n2n1)c1ccco1,75,-1,3,42*,12,51*,
COc1cccc(CNC(=O)C2CCN(S(=O)(=O)c3ccc4c(c3)CC(C)N4C(=O)C3CC3)CC2)c1 (stereo not given),-6,6,5,56*,-4,58*,
CCCCCCCCCCCCCCC(O)C[N+](C)(CCO)CCO (stereo not given),nt,nt,-128,43*,5,42,ATG4B confirm=64*
O=C(O)C(Cc1ccccc1)N1C(=O)/C(=C/C=C/c2ccco2)SC1=S (stereo not given),nt,18,13,69*,27,59*,
Oc1ccc(/C=N/N(Cc2ccccc2)c2ccccc2)c(O)c1O,nt,-8,8,56*,19,75*,
CCOC(=O)CC1c2nc3ccccc3cc2CN1C(=O)OCC (stereo not given),nt,nt,0,nt,2,nt,
CCCc1c(C(=O)Nc2ccc(F)cc2F)cnn1-c1ccccc1,8,1,-3,-3,5,nt,
CC(C)(c1ccccc1)c1ccc(OCCCN2CCNCC2)cc1,-16,-2,-19,6,-5,nt,
COC(=O)C1C=CC(OC2OC(COC(C)=O)C(OC(C)=O)C(OC(C)=O)C2OC(C)=O)n2c(=O)n(-c3ccccc3)c(=O)n21 (stereo not given),nt,nt,-3,6,4,nt,
CC1Oc2ccc(C#N)cc2N(Cc2ccccc2OC(F)(F)F)C1=O (stereo not given),nt,nt,25,nt,-3,nt,
CCCCCCn1c(=O)n2n(c1=O)C[C@]1(OC(=O)NCC3CCCCC3)CN(S(=O)(=O)c3ccc(C)cc3)C[C@]1(O)C2,nt,nt,23,nt,-1,nt,
SMILES,Mot1-301 SUMO,Calb FLC,FAS-TE inh,ATG4B inhibitor,NadD inh,PLA2 ctr,others
COc1ccc(-c2n[nH]c(C(F)(F)F)c2-c2cc3ccccc3o2)c(O)c1,-22,17,23,58*,-8,46,ATG4B confirm=64*
S=C(NCCSCc1c(Cl)cccc1Cl)Nc1ccccc1,120,95*,21,45*,-8,50*,
O=C(O)c1cc(-c2ccc(-c3c(-c4ccc5c(c4)OCO5)noc3-c3ccsc3)cc2)nc2ccccc12,-5,34,37,62*,18,34,ATG4B confirm=18
O=C(NC[C@@H]1CC[C@@H](Cc2ccc(-c3ccccc3)cc2)O1)Nc1ccc(Br)cc1,nt,nt,14,42*,2,86*,
O=C(COC(=O)c1cc(F)cc(F)c1)NCCCc1ccccc1,9,11,0,-4,-9,nt,
O=Cc1ccccc1OCCCOc1cccc2cccnc12,-14,-4,-1,65*,1,75*,
O=C(CCc1cccc(Cl)c1)N1CCCC(Nc2ccccc2)C1 (stereo not given),1,13,15,48*,-3,50,
CCOC(=O)C1CCCN(C(=O)c2cc(C)oc2C)CC1 (stereo not given),nt,nt,-8,nt,1,nt,
O=C(Cn1nc(-c2ccccc2)c2ccccc2c1=O)Nc1ccc(O)cc1,3,-9,-3,-8,-3,nt,
COC(=O)c1cccc(NC(=S)Nc2cccc(Cl)c2C)c1,-12,-25,-1,58*,-1,56*,
CCc1ccc(C(=O)NNc2ccc(S(N)(=O)=O)cc2)cc1,-6,8,-4,2,1,nt,
CC(C)C(Sc1nc(-c2ccccc2)cc(-c2ccccc2)c1C#N)C(=O)O (stereo not given),5,87*,4,46*,12,39,ATG4B confirm=61*
CCc1cc(C(=O)NNC(=S)Nc2cccc(C)c2)cs1,-8,?,-5,6,5,nt,
Cc1cc(C)nc(NC(=NCCc2c[nH]c3ccccc23)NC(=O)Nc2ccccc2)n1,8,1,23,-18,19,nt,
CC1(C)CCCN(C(=O)c2ccc3c(c2NCCO)C(=O)c2ccccc2C3=O)C1,-5,17,35,68*,-13,63*,
O=C(Nc1nnc(Cc2c[nH]c3ccccc23)s1)c1ccc(Cl)cc1Cl,-10,2,-4,52*,13,51*,
COc1cc(/C=N/Nc2nc3ccccc3s2)ccc1OC(=O)c1ccccc1F,105,0,18,-11,11,nt,
COc1ccc(C(CC(=O)NCc2ccccc2)C(C)C)cc1 (stereo not given),-8,-15,-2,46*,-4,44,ATG4B confirm=59*
Cc1ccc(NC(=S)NNc2ccc([N+](=O)[O-])cc2S(=O)(=O)Nc2ccccc2C(=O)O)cc1C,6,?,62*,74*,13,71*,
CCOC(=O)Nc1ccc2c(c1)N(C(=O)CN)c1ccccc1CC2,-4,6,-1,6,19,nt,
O=C(O)CN1C(=O)/C(=C\c2cc([N+](=O)[O-])ccc2OCc2ccccc2Cl)SC1=S,-15,18,46,75*,15,60*,
Cc1ccc(OCc2nnc(SCC(=O)O)n2-c2ccccc2)cc1,-7,0,-4,-3,-2,nt,
Brc1ccc(-c2cn3nc4c(nc3n2)CCCC4)cc1,-4,-2,-8,-9,8,nt,
